VLA-4 inh: inhibition in human VLA-4 binding assay, primary screen, VLA-4 allosteric modulator project, MLPCN library, flow cytometry, VLA-4 expressing cells; inhibition, % (about 7 µM as worked out from the volumes in the protocol); ligand binding flow cytometry; Integrin alpha-4 (Homo sapiens), P13612; AID 2557, 2010; 330,000 tested, 0.2% active; in the data active = inhibition above about 50%
SKN-1 inh: suppressors of acrylamide-induced Pgst-4::GFP reporter in worms, primary screen, SKN-1 inhibitor project, whole organism, uHTS, GFP/RFP fluorescence ratio, strain VP596; C. elegans VP596 Pgst-4::GFP/RFP ratio, 24 h; inhibition, % at 21.8 µM; 360,000 tested, 0.49% active;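 active = interference check ratio from 0.5 to 1.5 plus GFP to RFP signal ratio inhibition reaching or exceeding a fixed threshold, cut at about 30% in these data, passing the limit was not always enough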
Platelet DG rel: inhibitors of platelet dense granule secretion, primary screen, cell-based, MLPCN, human platelets; human platelet-rich plasma, SFLLRN dense granule ATP release, luminescence; inhibition, %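 (compounds screened at 7.5 µM in platelet-rich plasma)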; 300,000 tested, 0.22% active; AID 1663, 2009;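 active = mean replicate score, as percent of positive control, at or above 50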
Yeast superoxide: reduction of superoxide in aged yeast, primary screen, HTS; S. cerevisiae aged cells, superoxide DHE fluorescence; active compounds read low; superoxide response (% of plate mean), % at 10 µM; 330,000 tested, 0.18% active; AID 2690, 2010;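 active = superoxide response under a set limit, about three screen SD below normal, cut at about 65% in these data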;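 note: yeast aged for seven days with compound at 30 °C before DHE staining; 100% = average MFI of all compound-treated wells on the plate with controls excluded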
ABCB6 inh 2: ABCB6 transporter inhibitors, primary screen, K562-ABCB6 cells, flow cytometry, MLPCN library. fluorescence ratio to DMSO, % at 10 µM. AID 602162, 2011. 360,000 tested, 0.19% active. K562-ABCB6 porphyrin accumulation, 1 h; active compounds read low;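 active = fluorescence ratio to DMSO below 75%, the collection mean minus 3 SD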;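 note: signal is porphyrin accumulated inside mitochondria; 100% equals median channel fluorescence of DMSO control wells; lower ratio means ABCB6 inhibition with less porphyrin fluorescence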
VLA-4 mod pick: retest of VLA-4 allosteric modulators, confirmation, cell-based, cherry-picked plates, U937, HUTS-21 LIBS antibody; shares compounds with VLA-4 inh; U937 cells, HUTS-21 LIBS mAb binding, flow cytometry; LDV ligand present at threefold Kd; 1,300 tested, 2% active; inhibition, % at 6.7 µM; in the data active = inhibition above about 40%;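 note: 0% = ligand without compound and 100% = no ligand background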
Starred values were filed as active, the others as inactive; i = inactive; x = no result shown. Rows were chosen to be rich in hits. Some 1.2% of all compounds tested hit in one or more screens of this group.

SMILES	VLA-4 inh	SKN-1 inh	Platelet DG rel	Yeast superoxide	ABCB6 inh 2	VLA-4 mod pick
CC1(C(=O)NS(=O)(=O)c2ccc(Br)cc2)CCN1C(=O)CCC1CCCC1 (stereo unspecified)	x	9	x	x	94	x
COCCCN1C(=O)C(CC(=O)NCCN2CCOCC2)CC(C(=O)N(C)C)=C1C (stereo unspecified)	x	6	x	x	103	x
Cc1cccc(NC(=O)Cn2c(=O)oc3ccccc32)c1C	-20	-14	9	106	99	-4
Cc1ncc([N+](=O)[O-])n1CC(=O)Nc1ccc(Cl)cc1	3	8	1	88	99	x
COc1cccc(C(=O)OCC(=O)NCCC2=CCCCC2)c1	4	17	x	114	100	-1
Cc1c(NC(=O)CCC2CCCCC2)c(=O)n(-c2ccccc2)n1C	15	0	-1	90	100	7
CCN(CC(=O)Nc1ccc(N2CCOCC2)cc1)CC(=O)NC(C)(C)C	45	-8	1	77	94	-10
Cc1ccc(SCc2cc(-c3ccc(Cl)cc3)no2)cc1	20	20	1	94	98	x
COc1ccc(C(=O)c2c3ccccc3[n+]([O-])n2CCC(N)=O)cc1	55*	3	-6	106	102	7
CCOC(=O)c1c(C)[nH]c(C(=O)C(C)OC(=O)c2cnc(C)cn2)c1C (stereo unspecified)	-6	10	x	92	90	x
COc1cc(C(=O)OCC(=O)NC2CCCCC2)cc(OC)c1OC	0	4	x	102	105	1
CCC(=O)N1CCC(C)(C(=O)NCc2ccc(F)cc2)C1 (stereo unspecified)	x	-12	x	x	99	x
Cc1ccc2c(C)c(C(=O)Nc3c(C)n(C)n(-c4ccccc4)c3=O)oc2c1	9	-11	-5	93	96	-10
Cc1c(Cl)ccc2sc(NC(=O)c3ccco3)nc12	54*	1	1	113	97	2
COc1cc2sc(-c3ccccc3OC)c(-c3ccc(OCCN4CCCCC4)cc3)c2cc1OC	26	-13	x	107	90	4
c1ccc(COc2cccc(-c3cc4nc(NCCCn5ccnc5)ccn4n3)c2)cc1	x	18	x	x	95	x
CCC1CCCCN1CCCNC(=O)c1ccc2nc(N3CCCCC3)sc2c1 (stereo unspecified)	0	6	0	96	107	x
COc1ccccc1C(=O)Nc1ccnn1C1CCN(C(=O)c2ccoc2C)CC1	0	2	4	90	99	x
CCOC(=O)C1(Cc2ccccc2Cl)CCN(C(=O)CCn2ccnc2C)CC1	53*	13	11	111	102	-6
Nc1ncnc2c1nc(Br)n2[C@@H]1O[C@@H]2COP(=O)(O)O[C@H]2[C@H]1O	54*	-4	-4	110	98	4
CCOC(=O)c1c(NC(=O)COC(=O)CNC(=O)c2ccc(Cl)cc2Cl)sc(C(=O)N(C)C)c1C	52*	-12	13	104	98	1
Cc1c(NC(=O)Nc2ccc(Cl)c(Cl)c2)c(=O)n(-c2ccccc2)n1C	65*	3	x	93	105	8
Cc1ccc(/C=C/c2nnc(-c3ccccc3)o2)cc1	2	0	-4	101	99	x
COC(=O)[C@@]12C[C@@H](CC(=O)N3CCCC3)C(=O)N(Cc3ccco3)C1=CCC(C)(C)C2	x	-4	x	x	x	x
CCCc1c(Cc2cccc(F)c2)ncn1Cc1cccc(-c2ccccc2)c1	x	-10	x	x	x	x
Cc1cccc(N(CC(=O)Nc2c(C)n(C)n(-c3ccccc3)c2=O)S(C)(=O)=O)c1	0	0	0	92	93	-4
COc1ccccc1-n1nnnc1SCC(=O)Nc1ccc(C)c(N)c1	54*	6	3	108	97	3
